Laboratory results: ChEMBL document CHEMBL4513216, “Probing the Open Global Health Chemical Diversity Library for Multistage-Active Starting Points for Next-Generation Antimalarials” (ACS Infect Dis, 2020)
In all, about 69,000 compounds went through this assay and about 8,600 (12%) showed an effect of 50% or more. Many of the other results were omitted from the sample, so strong results are more common in it than they were.

test system: Plasmodium berghei; experiment: Screen against P. berghei liver stage (PbLuc), transformed with Luciferase, at 10uM; type: functional, HepG2; settings: tested at 10 uM

Row | Compound | INHIBITION [%]
1 | CSCCCN1C[C@H](NC(=O)c2cnn(C)c2)[C@@H](C2CC2)C1 | 12.6
2 | O=C(c1cnc(NCC2CCCO2)c(Cl)c1)N1CCCCC1 (centres undefined) | 32.2
3 | Cc1nc(C2CN(C)CCO2)cc(N2CCC(CO)CC2)n1 (centres undefined) | 32.8
4 | Cn1cc(-c2c(C#N)c(N)nc3c2CCc2[nH]ccc2-3)cc1C#N | 50
5 | Nc1ncnc2nc(C3CCN(C(=O)Cc4ccc(F)cc4)C3)ccc12 (centres undefined) | -19.9
6 | O=C(NCC1CCOC1)Nc1ccc(Oc2ccc(F)cc2)nc1 (centres undefined) | 3.67
7 | CCC[C@H]1CN(c2nc(CO)cs2)C[C@@H]1NC(=O)C1CCC1 | 48.2
8 | Cc1cc(-c2cnc(N3CCNC(=O)C3)nc2-c2sccc2C)on1 | 0.301
9 | Cc1ccc2nc(C)cc(C(=O)N3C[C@H]4CCC[C@@]4(CO)C3)c2c1 | 75.7
10 | Cc1nc(NCc2ccco2)nc2c1COCC21CCNC1 (centres undefined) | 55.5
11 | COc1ccccc1Cc1cncc(N2CC(C(=O)O)C2)n1 | 10
12 | CN(C)S(=O)(=O)c1ccc2c(c1)N(Cc1nccn1C)CCC2 | 41.4
13 | Cc1cc(N(C)Cc2cc(C(C)(C)C)n[nH]2)nc(-c2cccnc2)n1 | 76.5
14 | Cc1cccc(-c2cc(C(=O)O)sn2)c1 | -12.1
15 | CN(C)C(=O)C1CCCN1CCCNC(=O)c1ccccc1Cl (centres undefined) | 42.5
16 | CC(C)c1ccc(CNC(c2ccc(F)cn2)C(C)C)cc1 (centres undefined) | 48.9
17 | Cc1cccc(N2CC3(CCN(C(=O)NC(C)C)C3)CC2=O)c1 (centres undefined) | 14.6
18 | Cc1nn(C)c(N(C)C)c1CNCCC(=O)NC1CCCCC1 | 49.8
19 | CS(=O)(=O)NC[C@]12COC[C@H]1CN(CC1CCCC1)C2 | 6.82
20 | CCn1ncc(CN(C)C(=O)c2cc(C(F)(F)F)n(C)n2)c1C | 1.86
21 | Cc1c(C(=O)N2CCC(O)(CN(C)C)C2)c2ccccc2n1C (centres undefined) | 35.2
22 | COc1ccc(C(=O)CNC(=O)c2nc(Cl)sc2C(C)C)cc1 | -44.2
23 | CC(C)NC(=O)N1CCC(c2nnc3ccc(C(=O)N(C)C)cn23)C1 (centres undefined) | -7.24
24 | Cc1ccc(N(C)[C@@H]2CC[C@@H]3CN(C(=O)Cc4cccs4)C[C@@H]32)nn1 | -3.02
25 | Cn1cc(C2=CCN(CCCOc3ccc(C(N)=O)cc3)CC2)cn1 | 53.9
26 | Cc1ccn(-c2ccccc2NCc2cccnc2C)n1 | -11.8
27 | CN(C)C1CCC2(CCN(Cc3cccnc3)CC2)c2ccccc21 (centres undefined) | 50.4

Row | Compound | INHIBITION [%]
28 | CNC(=O)c1cc(C)n(-c2ccccc2)n1 | 36.2
29 | Cc1ccc(-c2cn[nH]c2C2CCCN(c3nccc(N)n3)C2)cc1 (centres undefined) | 47.2
30 | O=C(C1CCCN(c2nc3ccccc3cc2CO)C1)N1CCCC1 (centres undefined) | 61.9
31 | Cn1ncc2c(=O)[nH]c(CN3CCCC3c3ccccc3Cl)nc21 (centres undefined) | -19.6
32 | O=S(=O)(N1CCCC1)N1CCN(CC2CCCO2)CC1 (centres undefined) | 33.4
33 | CN(Cc1cccc(-n2cccn2)c1)Cc1c[nH]cn1 | 35.05
34 | CC(=O)Nc1ncc(S(=O)(=O)Nc2ccc3c(c2)OCCO3)s1 | 81.4
35 | CCCn1nccc1NC(=O)CN1CCCC1Cn1nc(C)nc1C (centres undefined) | -101
36 | CSC(C)C(=O)NCc1ccnc(N2CCN(C)CC2)c1 (centres undefined) | -11.98
37 | CCc1csc(C2CCCN(C(=O)c3cnc[nH]3)C2)n1 (centres undefined) | 10
38 | CSc1ccc(CN(C(=O)c2cc(C)[nH]c(=O)c2)C2CC2)cc1 | 50.8
39 | COCC(=O)N1CCC2(CC(=O)N(c3cccc(F)c3)C2)C1 (centres undefined) | 63.1
40 | CC(C)NC(=O)c1ccc2nnc(C3CCN(S(C)(=O)=O)C3)n2c1 (centres undefined) | 10.6
41 | Cc1cc(C(=O)NCC2CCS(=O)(=O)C2)ccc1NC(=O)c1ccco1 (centres undefined) | 40.2
42 | CCN(CC(=O)Nc1cc(Cl)ccc1C)C(=O)c1ccc(=O)[nH]n1 | 23.2
43 | COCCN(C)C[C@@H]1CN(C(=O)c2sc3ccccc3c2C)C[C@@H]1CO | 17.6
44 | CCC(C)Nc1ccc2c(c1)C1(CCOCC1)C(=O)N2c1ccccc1 (centres undefined) | 10.5
45 | COCCCN1CCN(CC2CCCO2)CC1 (centres undefined) | 17.5
46 | CCc1nccn1-c1cncc(C2CCCN2Cc2ccccc2)n1 (centres undefined) | 45.6
47 | CN(CCc1cnn(C)c1)C(=O)CN1C(=O)OC[C@@H]1c1ccccc1 | 50.8
48 | Cc1nccc(C(=O)NC(COCC(C)C)c2ccco2)n1 (centres undefined) | -19.4
49 | c1cnnc(N2CCCC(NCc3ccncc3)C2)c1 (centres undefined) | 30.8
50 | CC(=O)N1CCN(C(=O)c2cnn(-c3ccccc3Cl)c2)CC1 | 56.1
51 | Cc1ccc([C@@]2(O)CC[C@@H]3CN(S(=O)(=O)c4cn(C)nc4C)C[C@@H]32)cc1 | 32.8
52 | CC(=O)N1CCc2nnc(C3CCCCN3CC3CCCCC3)n2CC1 (centres undefined) | 42.4
53 | CN1CCN(C2CCN(Cc3noc(C(C)(C)C)n3)CC2)C1=O | -21.5
54 | Cc1ccc(N2C[C@H](C(=O)NCC3CC3)[C@@H]3CCO[C@@H]3C2)nn1 | 42.7
